# Where “and” joins values, the source holds several entries; their conditions need not be identical. Equal entries are not always repeated. Records with an inconclusive call do not appear. The source holds several records for some structures; these can differ, active in one and inactive in another. Calls of active or inactive are those of the source. Rule for the calls: active = hit-call score of the fitted dose curve at least 0.9, where 1 is the maximum; inconclusive = response in the unintended direction; inactive = score below 0.9.
# Experiments:
# [1] = TOX21_p53_BLA_p2_viability: Viability Assessment in the Tox21 HCT-116 p53 Agonism Beta-lactamase Assay, Phase 2 (AID 2283591);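 note: compound exposure lasted 16 h at 37 °C; actives lower the ATP signal meaning cytotoxicity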
# Method in brief: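 HCT116 p53-bla cells, 4000/well, dosed after 5 h plating (217-fold dilution of DMSO stocks) and incubated 16 h at 37C. Viability taken as cellular ATP by CellTiter-Glo luminescence after 30 min RT; signal loss marks cytotoxicity.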
# [2] = molecular target: Cellular tumor antigen p53 (Homo sapiens) (UniProt P04637); test: TOX21_p53_BLA_p2_ratio: Tox21 HCT-116 p53 Agonism Beta-lactamase Assay, Ratio, Phase 2 (AID 2283592)
# Method in brief: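 HCT116 p53-bla; 4000 cells/well; 5 h pre-incubation; cpd in DMSO, 217-fold dilution; 16 h 37C/5% CO2; CCF4-AM 2 h RT; Ex 405, Em 460/530 ratio; DMSO = baseline; positive fitting direction.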
# [3] = TOX21_p53_BLA_p3_viability: Viability Assessment in the Tox21 HCT-116 p53 Agonism Beta-lactamase Assay, Phase 3 (AID 2283593);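 note: cells exposed to compound for 16 h before reading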
# Method in brief: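 HCT116 cells, 4000/well, dosed 5 h after plating by pin transfer (217-fold dilution from DMSO stock) and incubated 16 h at 37C, 5% CO2. Viability read as ATP luminescence with CellTiter-Glo after 30 min at room temperature.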
# [4] = molecular target: Cellular tumor antigen p53 (Homo sapiens) (UniProt P04637); test: TOX21_p53_BLA_p3_ratio: Tox21 HCT-116 p53 Agonism Beta-lactamase Assay, Ratio, Phase 3 (AID 2283596)
# Method in brief: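 HCT116 p53-bla cells (4000/well) given compound in DMSO (217-fold dilution) after 5 h, incubated 16 h at 37C. CCF4-AM substrate 2 h at room temperature; 460/530 nm emission ratio, gain fitted against DMSO.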
# [5] = TOX21_p53_BLA_p4_viability: Viability Assessment in the Tox21 HCT-116 p53 Agonism Beta-lactamase Assay, Phase 4 (AID 2283597);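 note: hits lower the luminescence signal meaning cytotoxicity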
# Method in brief: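 Cells plated, 5 h pre-incubation; DMSO compounds pinned (217-fold dilution); 16 h, 37C/5% CO2; CCF4-AM 2 h RT; CellTiter-Glo 30 min RT; luminescence read.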
# [6] = molecular target: Cellular tumor antigen p53 (Homo sapiens) (UniProt P04637); test: TOX21_p53_BLA_p5_ratio: Tox21 HCT-116 p53 Agonism Beta-lactamase Assay, Ratio, Phase 5 (AID 2283599)
# Method in brief: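 HCT-116 p53-bla cells (4000/well) plated 5 h, dosed with compound (217-fold DMSO dilution) for 16 h at 37 C; CCF4-AM substrate 2 h at room temperature. Activity is the 460/530 nm emission ratio (405 nm excitation), fitted in gain-of-signal direction versus DMSO.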
# [7] = TOX21_p53_BLA_p5_viability: Viability Assessment in the Tox21 HCT-116 p53 Agonism Beta-lactamase Assay, Phase 5 (AID 2283600)
# Method in brief: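 4000 cells/well; 5 h pre-incubation; DMSO compounds pin-transferred, 217-fold dilution; 16 h, 37C/5% CO2; CCF4-AM 2 h RT; CellTiter-Glo 30 min RT; luminescence.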
# [8] = molecular target: Cellular tumor antigen p53 (Homo sapiens) (UniProt P04637); test: TOX21_p53_BLA_p4_ratio: Tox21 HCT-116 p53 Agonism Beta-lactamase Assay, Ratio, Phase 4 (AID 2283601)
# Method in brief: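 HCT-116 p53 beta-lactamase reporter cells (4000/well) preincubated 5 h, then compound (217-fold dilution of DMSO stock) for 16 h at 37C. CCF4-AM substrate added 2 h at room temperature; 460/530 nm emission ratio fitted upward versus DMSO.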
# Cellular tumor antigen p53 (Homo sapiens), sequence (P04637 whole entry, looked up): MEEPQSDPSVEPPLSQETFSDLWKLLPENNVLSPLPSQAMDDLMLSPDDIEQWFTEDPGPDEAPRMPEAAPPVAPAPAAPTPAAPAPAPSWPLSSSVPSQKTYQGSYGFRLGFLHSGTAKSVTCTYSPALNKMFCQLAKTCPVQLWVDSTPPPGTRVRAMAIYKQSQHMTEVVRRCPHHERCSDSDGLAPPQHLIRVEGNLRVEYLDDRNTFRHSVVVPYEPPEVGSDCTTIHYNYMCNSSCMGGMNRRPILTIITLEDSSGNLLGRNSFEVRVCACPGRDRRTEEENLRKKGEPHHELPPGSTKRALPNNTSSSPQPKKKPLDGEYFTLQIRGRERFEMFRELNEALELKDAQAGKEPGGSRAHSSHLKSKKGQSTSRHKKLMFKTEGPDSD
compound,measurement,setting,value
CC[C@H](N)c1ccccc1,outcome,[1],inactive
same,outcome,[2],inactive
same,outcome,[3],inactive
same,outcome,[4],inactive
same,outcome,[5],inactive
same,outcome,[6],inactive
C[C@]12CC[C@@H]3c4ccc(OC(=O)N(CCCl)CCCl)cc4CC[C@H]3[C@@H]1CC[C@@H]2OP(=O)(O)O,outcome,[1],inactive
same,AC50,[2],8.82 µM (active) and 26.6 µM (active)
same,outcome,[3],inactive
same,AC50,[4],7.01 µM (active) and 23.1 µM (active)
same,outcome,[5],inactive
same,AC50,[6],7.78 µM (active) and 24.6 µM (active)
same,outcome,[7],inactive
CN1CCN=C(c2ccccc2)c2cc(Cl)ccc21,outcome,[1],inactive
same,AC50,[2],0.141 nM (active)
same,outcome,[3],inactive
same,outcome,[4],inactive
same,outcome,[5],inactive
same,AC50,[6],0.104 nM (active)
same,AC50,[7],0.386 nM (active)
same,AC50,[8],0.0267 nM (active)
COc1ccc2c3c1O[C@H]1[C@@H](O)C=C[C@H]4[C@@H](C2)NCC[C@@]341,outcome,[1],inactive
same,outcome,[2],inactive
same,outcome,[3],inactive
same,outcome,[4],inactive
same,outcome,[5],inactive
same,outcome,[6],inactive
same,outcome,[7],inactive
same,outcome,[8],inactive
CCOC(=S)S,outcome,[1],inactive
same,outcome,[2],inactive
same,outcome,[3],inactive
same,AC50,[4],86.6 µM (active)
same,outcome,[4],inactive
same,outcome,[5],inactive
same,outcome,[6],inactive
same,outcome,[8],inactive
ClCCOCOCCCl,outcome,[1],inactive
same,outcome,[2],inactive
same,outcome,[3],inactive
same,outcome,[4],inactive
same,outcome,[5],inactive
same,outcome,[6],inactive
CCNc1nc(NC(C)C)nc(OC)n1,outcome,[1],inactive
same,outcome,[2],inactive
same,outcome,[3],inactive
same,outcome,[4],inactive
same,outcome,[5],inactive
same,outcome,[6],inactive
same,outcome,[7],inactive
[H+].[H+].[Hg+2].[O-]B([O-])[O-].[c-]1ccccc1,AC50,[1],7890 nM (active)
same,AC50,[2],1730 nM (active)
same,AC50,[3],975 nM (active)
same,AC50,[4],1.17 µM (active)
same,AC50,[5],8430 nM (active)
same,AC50,[6],5390 nM (active)
same,AC50,[7],4940 nM (active)
same,AC50,[8],18300 nM (active)
BrCCCCCCBr,outcome,[1],inactive
same,outcome,[2],inactive
same,outcome,[3],inactive
same,outcome,[4],inactive
CCOP(=S)(OCC)SC(CCl)N1C(=O)c2ccccc2C1=O (stereo not given),outcome,[1],inactive
same,outcome,[2],inactive
same,outcome,[3],inactive
same,outcome,[4],inactive
same,outcome,[5],inactive
same,outcome,[6],inactive
same,outcome,[7],inactive
same,outcome,[8],inactive

# — PubChem BioAssay (EPA / NIEHS)
